Source: PubChem BioAssay (EPA / NIEHS)
Records with an inconclusive call do not appear. Activity calls are given as the source filed them. How the source made its calls, unless noted: active means hit-call score of the fitted dose curve at least 0.9, where 1 is the maximum; inactive means score below 0.9.

Key:
[1] = biological target: Paired box protein Pax-6 (Homo sapiens) (UniProt P26367); test: ATG_Pax6_CIS: Attagene CIS-FACTORIAL HepG2 Assay for human Paired Box 6 (PAX6) (AID 2282956); conditions: HepG2 CIS-FACTORIAL PAX6 reporter transcription, RNA readout; actives raise or lower the signal
Paired box protein Pax-6 (Homo sapiens), sequence (P26367 whole entry, looked up): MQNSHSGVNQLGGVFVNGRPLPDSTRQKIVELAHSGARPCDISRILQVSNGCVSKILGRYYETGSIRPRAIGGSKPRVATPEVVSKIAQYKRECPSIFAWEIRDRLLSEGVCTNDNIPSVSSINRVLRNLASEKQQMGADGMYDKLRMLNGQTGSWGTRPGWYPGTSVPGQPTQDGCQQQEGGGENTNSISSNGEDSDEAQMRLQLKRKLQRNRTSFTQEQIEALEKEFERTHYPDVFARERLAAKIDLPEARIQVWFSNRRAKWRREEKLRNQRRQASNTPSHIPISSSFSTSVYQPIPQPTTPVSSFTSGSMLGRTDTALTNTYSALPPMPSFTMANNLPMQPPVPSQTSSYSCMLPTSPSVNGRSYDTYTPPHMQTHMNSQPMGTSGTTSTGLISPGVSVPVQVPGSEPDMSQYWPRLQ
Summary of the method: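 HepG2 cells transiently transfected with cis-promoter-driven multiplexed reporter units sensing endogenous transcription factor activity; 24 h chemical exposure. Reporter mRNA quantified by RT-PCR, 6-FAM labelling, HpaI digestion and capillary electrophoresis; bidirectional fit versus DMSO baseline.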

[2] = ATG_PXRE_CIS: Attagene CIS-FACTORIAL HepG2 Assay for human Pregnane X Receptor Element (PXRE) (AID 2282957); conditions: HepG2 Attagene CIS-FACTORIAL PXRE reporter, mRNA; actives raise or lower the signal
Summary of the method: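 HepG2 cells transiently transfected with cis-regulated multiple reporter transcription units; endogenous factor activity measured as reporter mRNA 24 h after dosing. RT-PCR, fluorescent primer extension, HpaI digestion, capillary electrophoresis; bidirectional fit versus DMSO baseline.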

[3] = ATG_Sox_CIS: Attagene CIS-FACTORIAL HepG2 Assay for human SRY-box transcription factor (SOX) (AID 2282960); conditions: HepG2 Attagene cis-factorial SOX reporter, mRNA; actives raise or lower the signal
Summary of the method: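 HepG2, cis reporter units, 24 h exposure. Reporter mRNA: RT-PCR → FAM labelling → HpaI → CE fluorescence. Bidirectional fit vs DMSO.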

[4] = biological target: Transcription factor Sp1 (Homo sapiens) (UniProt P08047); test: ATG_Sp1_CIS: Attagene CIS-FACTORIAL HepG2 Assay for human Specificity Protein 1 (Sp1) (AID 2282961); conditions: HepG2 Sp1 cis-reporter transcription, actives raise or lower the signal
Transcription factor Sp1 (Homo sapiens), sequence (P08047 whole entry, looked up, the tested form may be a part): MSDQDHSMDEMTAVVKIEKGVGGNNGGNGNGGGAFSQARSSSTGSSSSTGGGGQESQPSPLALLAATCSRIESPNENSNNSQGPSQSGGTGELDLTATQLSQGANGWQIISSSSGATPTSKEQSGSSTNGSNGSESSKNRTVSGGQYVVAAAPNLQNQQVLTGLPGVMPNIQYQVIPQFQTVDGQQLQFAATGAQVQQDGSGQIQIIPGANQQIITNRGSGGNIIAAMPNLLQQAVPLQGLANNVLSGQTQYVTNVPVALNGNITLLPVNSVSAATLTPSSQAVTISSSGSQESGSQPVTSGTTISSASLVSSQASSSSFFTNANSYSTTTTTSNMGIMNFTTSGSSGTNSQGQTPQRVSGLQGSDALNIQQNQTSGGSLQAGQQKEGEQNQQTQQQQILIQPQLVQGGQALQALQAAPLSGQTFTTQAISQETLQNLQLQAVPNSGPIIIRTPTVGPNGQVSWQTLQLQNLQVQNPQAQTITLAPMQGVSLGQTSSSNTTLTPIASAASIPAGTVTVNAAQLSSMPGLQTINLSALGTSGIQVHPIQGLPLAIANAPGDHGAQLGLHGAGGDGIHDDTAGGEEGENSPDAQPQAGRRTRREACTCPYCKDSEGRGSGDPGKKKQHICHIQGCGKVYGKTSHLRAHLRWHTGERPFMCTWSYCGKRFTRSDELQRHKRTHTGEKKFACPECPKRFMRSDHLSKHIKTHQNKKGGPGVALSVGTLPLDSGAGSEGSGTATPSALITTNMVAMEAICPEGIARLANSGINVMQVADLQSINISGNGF
Summary of the method: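 Liver-derived HepG2 cells, cis-element reporter library, 24 h treatment; RNA isolated, cDNA amplified with reporter-specific primers, FAM-labeled fragments sized on capillary analyzer. DMSO baseline, bidirectional curve fit.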

[5] = ATG_SREBP_CIS: Attagene CIS-FACTORIAL HepG2 Assay for human Sterol Regulatory Element Binding (SREBP) (AID 2282962); conditions: HepG2 Attagene cis-factorial SREBP reporter, mRNA; actives raise or lower the signal
Summary of the method: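 HepG2 cells transiently transfected with multiplexed cis-promoter reporter units sensing endogenous transcription factors; reporter mRNA measured 24 h after dosing by RT-PCR, 6-FAM labeling, HpaI digestion and capillary electrophoresis. Bidirectional fit versus DMSO.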

[6] = biological target: Signal transducer and activator of transcription 3 (Homo sapiens) (UniProt P40763); test: ATG_STAT3_CIS: Attagene CIS-FACTORIAL HepG2 Assay for human Signal Transducer and Activator of Transcription 3 (STAT3) (AID 2282963); conditions: HepG2, Attagene cis-factorial STAT3 reporter transcription; actives raise or lower the signal
Signal transducer and activator of transcription 3 (Homo sapiens), sequence (P40763 whole entry, looked up): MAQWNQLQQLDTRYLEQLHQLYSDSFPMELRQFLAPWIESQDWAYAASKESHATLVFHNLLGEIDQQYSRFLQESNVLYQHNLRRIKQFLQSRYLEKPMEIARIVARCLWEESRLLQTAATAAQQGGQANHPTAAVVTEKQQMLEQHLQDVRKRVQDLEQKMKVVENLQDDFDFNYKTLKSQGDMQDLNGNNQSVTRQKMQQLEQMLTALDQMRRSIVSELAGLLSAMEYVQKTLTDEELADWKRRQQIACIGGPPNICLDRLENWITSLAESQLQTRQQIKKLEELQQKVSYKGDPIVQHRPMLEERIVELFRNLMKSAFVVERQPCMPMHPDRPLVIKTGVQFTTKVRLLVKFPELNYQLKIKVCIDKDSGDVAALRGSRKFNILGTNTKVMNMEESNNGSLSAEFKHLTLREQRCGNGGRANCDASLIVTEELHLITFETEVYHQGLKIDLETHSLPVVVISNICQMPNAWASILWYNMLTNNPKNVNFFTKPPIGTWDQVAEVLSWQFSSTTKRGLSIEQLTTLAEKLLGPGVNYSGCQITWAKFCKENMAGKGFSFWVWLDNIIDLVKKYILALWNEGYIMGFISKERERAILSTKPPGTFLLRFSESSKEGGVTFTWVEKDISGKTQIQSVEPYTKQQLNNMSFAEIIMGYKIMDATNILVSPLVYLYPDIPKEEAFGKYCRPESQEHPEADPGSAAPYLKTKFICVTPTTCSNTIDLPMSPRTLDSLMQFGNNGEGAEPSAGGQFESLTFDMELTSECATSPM
Summary of the method: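 HepG2 cells transiently transfected with cis-element-driven multiple reporter transcription units; after 24 h chemical exposure, reporter mRNA measured by RT-PCR, 6-FAM primer-extension labelling, HpaI digestion and capillary electrophoresis. Bidirectional fitting versus DMSO baseline.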

[7] = ATG_TA_CIS: Attagene CIS-FACTORIAL HepG2 Assay for human TA Basal Promoter (AID 2282964); conditions: HepG2 Attagene CIS-factorial TA basal promoter reporter; actives raise or lower the signal
Summary of the method: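 Background internal-marker endpoint from a 52-component HepG2 cis-reporter panel. Cells treated 24 h; reporter transcripts quantified via RT-PCR and CE fluorescence against DMSO baseline.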

[8] = ATG_TAL_CIS: Attagene CIS-FACTORIAL HepG2 Assay for human TAL Basal Promoter (AID 2282966); conditions: HepG2 Attagene cis-factorial TAL promoter reporter; actives raise or lower the signal;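 further: background control endpoint measuring basal TAL promoter reporter mRNA not a specific factor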
Summary of the method: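 HepG2 cells were transiently transfected with promoter-driven multiplexed reporter units and dosed for 24 h. Reporter mRNA was measured by RT-PCR with capillary electrophoresis fluorescence; bidirectional fits used DMSO as baseline, serving as a background control.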

[9] = ATG_TGFb_CIS: Attagene CIS-FACTORIAL HepG2 Assay for human Transforming Growth Factor (TGF) (AID 2282967); conditions: HepG2 Attagene CIS TGFb reporter, mRNA transcription; actives raise or lower the signal
Summary of the method: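 Liver HepG2 line, cis-factorial reporter panel, 24 h dosing. Quantitation: RT-PCR products labeled with 6-FAM, cut with HpaI, resolved by capillary electrophoresis; DMSO-referenced bidirectional analysis.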

[10] = ATG_VDRE_CIS: Attagene CIS-FACTORIAL HepG2 Assay for human Vitamin D Receptor Element (VDRE) (AID 2282968); conditions: HepG2 VDRE cis-reporter transcription, actives raise or lower the signal
Summary of the method: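 HepG2 cells transiently transfected with cis-element reporter units, dosed 24 h; reporter mRNA measured by RT-PCR, 6-FAM labeling, HpaI digestion and capillary electrophoresis. Activity fitted bidirectionally against DMSO baseline.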

[11] = biological target: Nuclear receptor subfamily 1 group I member 3 (Homo sapiens) (UniProt Q14994); test: ATG_CAR_TRANS: Attagene TRANS-FACTORIAL HepG2 Assay for human Constitutive Androstane Receptor (CAR) (AID 2282969; active means hit-call score of the fitted dose curve at least 0.9, where 1 is the maximum;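 further: activators raise reporter mRNA above DMSO so AC50 marks induction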); conditions: HepG2 Attagene TRANS-FACTORIAL CAR reporter
Nuclear receptor subfamily 1 group I member 3 (Homo sapiens), sequence (Q14994 whole entry, looked up, the tested form may be a part): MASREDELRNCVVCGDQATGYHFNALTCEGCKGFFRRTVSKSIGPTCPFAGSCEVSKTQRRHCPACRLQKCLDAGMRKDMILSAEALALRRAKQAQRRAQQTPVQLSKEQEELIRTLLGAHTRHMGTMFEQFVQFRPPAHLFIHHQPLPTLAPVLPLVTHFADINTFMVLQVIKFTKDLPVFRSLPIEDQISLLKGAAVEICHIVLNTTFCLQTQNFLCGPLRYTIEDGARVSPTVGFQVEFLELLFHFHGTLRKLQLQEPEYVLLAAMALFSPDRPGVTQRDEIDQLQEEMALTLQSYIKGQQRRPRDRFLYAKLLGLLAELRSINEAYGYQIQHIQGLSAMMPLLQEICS
Summary of the method: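 HepG2 cells transiently transfected with multiplexed GAL4-UAS reporter units expressing chimeric NR-Gal4 proteins; compound exposure 24 h. Reporter mRNA measured by RT-PCR, 6-FAM labelling, HpaI digestion and capillary electrophoresis; gain-of-signal fitted against DMSO baseline.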

[12] = biological target: X-box-binding protein 1 (Homo sapiens) (UniProt P17861); test: ATG_Xbp1_CIS: Attagene CIS-FACTORIAL HepG2 Assay for human X-box Binding Protein 1 (XBP1) (AID 2282972); conditions: HepG2 XBP1 cis-element reporter, Attagene multiplex; actives raise or lower the signal
X-box-binding protein 1 (Homo sapiens), sequence (P17861 whole entry, looked up): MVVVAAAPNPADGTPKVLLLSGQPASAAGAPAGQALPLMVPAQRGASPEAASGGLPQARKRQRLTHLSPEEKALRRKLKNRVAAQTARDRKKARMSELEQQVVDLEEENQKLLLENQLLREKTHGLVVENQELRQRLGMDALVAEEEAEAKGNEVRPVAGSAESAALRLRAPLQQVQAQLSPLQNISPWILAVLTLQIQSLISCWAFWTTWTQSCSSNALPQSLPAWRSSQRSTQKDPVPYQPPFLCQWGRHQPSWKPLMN
Summary of the method: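 HepG2 cells transiently transfected with multiple cis-element reporter units report endogenous TF activity; 24 h exposure, then reporter mRNA measured by RT-PCR, 6-FAM labelling, HpaI digestion and capillary electrophoresis. Bidirectional fitting versus DMSO.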

[13] = ATG_M_19_TRANS: Attagene TRANS-FACTORIAL HepG2 Assay for M19 Transcription Factor (Internal Marker) (AID 2282974; active means hit-call score of the fitted dose curve at least 0.9, where 1 is the maximum); conditions: HepG2 Attagene TRANS-FACTORIAL M19 internal marker reporter
Summary of the method: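 Transfected HepG2 (GAL4-UAS MRTUs), 24 h compound, TriZol RNA, DNase-treated RT, reporter PCR, FAM label, HpaI digest, CE fluorescence; gain vs DMSO.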

[14] = biological target: Glucocorticoid receptor (Homo sapiens) (UniProt P04150); test: ATG_GR_TRANS: Attagene TRANS-FACTORIAL HepG2 Assay for human Glucocorticoid Receptor (GR) (AID 2282978; active means hit-call score of the fitted dose curve at least 0.9, where 1 is the maximum;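 further: activators score as hits since higher reporter transcript over DMSO is fitted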); conditions: HepG2 Attagene TRANS GR reporter, mRNA transcription
Glucocorticoid receptor (Homo sapiens), sequence (P04150 whole entry, looked up): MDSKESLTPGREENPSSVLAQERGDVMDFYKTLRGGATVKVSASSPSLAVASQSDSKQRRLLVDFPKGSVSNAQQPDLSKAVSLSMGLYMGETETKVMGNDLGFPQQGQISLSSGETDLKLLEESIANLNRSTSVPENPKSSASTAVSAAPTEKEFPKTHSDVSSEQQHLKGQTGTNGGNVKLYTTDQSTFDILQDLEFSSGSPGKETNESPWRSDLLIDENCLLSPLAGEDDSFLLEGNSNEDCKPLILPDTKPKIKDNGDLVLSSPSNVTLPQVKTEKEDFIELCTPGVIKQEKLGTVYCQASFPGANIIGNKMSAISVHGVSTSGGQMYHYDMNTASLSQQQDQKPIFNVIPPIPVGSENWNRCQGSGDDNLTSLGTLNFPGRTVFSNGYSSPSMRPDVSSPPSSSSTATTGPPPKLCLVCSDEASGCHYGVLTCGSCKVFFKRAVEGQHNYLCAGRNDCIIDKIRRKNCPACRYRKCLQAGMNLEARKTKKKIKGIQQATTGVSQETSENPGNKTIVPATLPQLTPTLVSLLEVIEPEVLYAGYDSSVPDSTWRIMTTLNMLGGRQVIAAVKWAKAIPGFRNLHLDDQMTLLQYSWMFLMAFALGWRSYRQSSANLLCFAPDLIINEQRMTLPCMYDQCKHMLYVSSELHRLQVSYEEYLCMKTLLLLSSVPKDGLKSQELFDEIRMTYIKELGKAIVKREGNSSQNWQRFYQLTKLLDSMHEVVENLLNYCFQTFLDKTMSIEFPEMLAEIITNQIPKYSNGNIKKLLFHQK
Summary of the method: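 After 24 h incubation with test chemical, transfected HepG2 cells were lysed for RNA; reporter cDNA was amplified, FAM-labelled, HpaI-digested and sized on a capillary analyser. Signal gain relative to DMSO was scored.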

[15] = ATG_RORE_CIS: Attagene CIS-FACTORIAL HepG2 Assay for human RAR-related Orphan Receptor Element (RORE) (AID 2282959); conditions: HepG2 Attagene cis-factorial RORE reporter, mRNA; actives raise or lower the signal
Summary of the method: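 A 24-hour exposure of transfected HepG2 hepatoma cells precedes RNA isolation and reporter RT-PCR. Labeled products are digested with HpaI and resolved by capillary electrophoresis, with gain or loss of signal scored relative to DMSO.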

[16] = ATG_TCF_b_cat_CIS: Attagene CIS-FACTORIAL HepG2 Assay for human T-Cell-Factor with beta-catenin (TCF/b-cat) (AID 2282965); conditions: HepG2 TCF/beta-catenin cis-reporter transcription, actives raise or lower the signal
Summary of the method: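 In this cis-format system, transfected HepG2 cells report endogenous transcription factor activity. Readout after 24 h exposure is reporter transcript abundance from RT-PCR and capillary electrophoresis, analysed for gain or loss of signal versus DMSO.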

[17] = ATG_PPRE_CIS: Attagene CIS-FACTORIAL HepG2 Assay for human Peroxisome Proliferator-activated Response Element (PPRE) (AID 2282958); conditions: HepG2 PPRE cis-element reporter, Attagene transcription factor profiling; actives raise or lower the signal
Summary of the method: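 PPRE activity in HepG2: transient cis-reporter transfection, 24 h compound incubation, reporter mRNA by RT-PCR and CE fluorescence; gain/loss fitted against DMSO.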

[18] = biological target: Bile acid receptor (Homo sapiens) (UniProt Q96RI1); test: ATG_FXR_TRANS: Attagene TRANS-FACTORIAL HepG2 Assay for Farnesoid X Receptor (FXR) (AID 2282979; active means hit-call score of the fitted dose curve at least 0.9, where 1 is the maximum;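 further: hits raise reporter mRNA above DMSO so AC50 marks FXR activation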); conditions: HepG2 Attagene TRANS FXR-GAL4 reporter transcription
Bile acid receptor (Homo sapiens), sequence (Q96RI1 whole entry, looked up, the tested form may be a part): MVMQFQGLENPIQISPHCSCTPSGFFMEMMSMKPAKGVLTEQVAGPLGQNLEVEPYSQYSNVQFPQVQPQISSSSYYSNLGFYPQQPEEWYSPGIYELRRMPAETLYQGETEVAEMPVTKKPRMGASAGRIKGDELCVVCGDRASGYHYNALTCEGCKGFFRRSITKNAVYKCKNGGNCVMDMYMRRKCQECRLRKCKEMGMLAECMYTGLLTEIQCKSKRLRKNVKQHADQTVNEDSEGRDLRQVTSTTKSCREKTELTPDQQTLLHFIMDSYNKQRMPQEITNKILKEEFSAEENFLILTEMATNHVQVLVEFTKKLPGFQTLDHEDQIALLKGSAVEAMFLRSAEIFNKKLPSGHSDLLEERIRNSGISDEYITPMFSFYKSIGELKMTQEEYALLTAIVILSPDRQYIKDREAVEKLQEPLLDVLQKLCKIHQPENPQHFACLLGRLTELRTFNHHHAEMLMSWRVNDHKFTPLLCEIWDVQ
Summary of the method: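 HepG2 cells transiently transfected with reporter constructs in which a chimeric FXR-GAL4 protein drives a GAL4-UAS reporter; 24 h compound exposure. Reporter mRNA measured by RT-PCR, FAM labelling, HpaI digestion and capillary electrophoresis; gain-of-signal versus DMSO.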

Measured: AC50

CC(C)(O)c1coc(S(=O)(=O)NC(=O)Nc2c3c(cc4c2CCC4)CCC3)c1
active: [2] 26.9 µM | [10] 44.5 µM
not listed: [15] | [16] | [17] | [18]
inactive: all other assays above

COC(=O)c1ccccc1O
active: [10] 26.4 µM
not listed: [11] | [13] | [14] | [17] | [18]
inactive: all other assays above

CC(C)c1cccc(C(C)C)c1N1C(=O)c2ccc(O)cc2C1=O
active: [1] 76.9 µM | [17] 26.9 µM | [3] 122 µM | [4] 74.2 µM | [5] 100 µM | [10] 33.9 µM | [12] 100 µM | [18] 19.8 µM
inactive: [2] | [6] | [7] | [8] | [9] | [13] | [14]

C=CCCCCCCCCC(=O)O
not listed: [11] | [14] | [15] | [17] | [18]
inactive: all other assays above

COCCOc1cc2cc(C(=O)NC3CCN(C(C)C)CC3)n(CC(=O)Nc3ccc(Cl)cn3)c2cn1
active: [1] 124 µM | [2] 144 µM | [3] 135 µM | [4] 100 µM | [5] 26.5 µM | [16] 108 µM | [10] 124 µM | [12] 100 µM
inactive: [6] | [7] | [8] | [9] | [14] | [18]

O=C(OC[C@H]1O[C@@H](OC(=O)c2cc(O)c(O)c(OC(=O)c3cc(O)c(O)c(O)c3)c2)[C@H](OC(=O)c2cc(O)c(O)c(OC(=O)c3cc(O)c(O)c(O)c3)c2)[C@@H](OC(=O)c2cc(O)c(O)c(OC(=O)c3cc(O)c(O)c(O)c3)c2)[C@@H]1OC(=O)c1cc(O)c(O)c(OC(=O)c2cc(O)c(O)c(O)c2)c1)c1cc(O)c(O)c(OC(=O)c2cc(O)c(O)c(O)c2)c1
not listed: [13] | [14] | [16] | [17] | [18]
inactive: all other assays above

CCOc1cccc(-n2cc(C(=O)N3CCN(c4cc(C(=O)O)c5ccccc5c4)CC3)nc2-c2ccc(C)cc2)c1
active: [1] 33 µM | [2] 41.4 µM | [17] 28.3 µM | [5] 3.92 µM | [9] 151 µM | [10] 27.2 µM
not listed: [11] | [15] | [16]
inactive: all other assays above

CC[C@H]1OC(=O)[C@H](C)[C@@H](O[C@H]2C[C@@](C)(OC)[C@@H](O)[C@H](C)O2)[C@H](C)[C@@H](O[C@@H]2O[C@H](C)C[C@H](N(C)C)[C@H]2O)[C@](C)(O)C[C@@H](C)C(=O)[C@H](C)[C@@H](O)[C@]1(C)O
not listed: [11] | [13] | [14] | [16] | [17] | [18]
inactive: all other assays above

C=CC(=C)CCC=C(C)C
active: [2] 18.8 µM
not listed: [13] | [14] | [17] | [18]
inactive: all other assays above

NC(=O)NO
not listed: [11] | [13] | [16] | [17] | [18]
inactive: all other assays above

C[C@](N)(Cc1ccc(O)c(O)c1)C(=O)O
not listed: [13] | [14] | [15] | [16] | [17] | [18]
inactive: all other assays above
